ALDH1A1 inh = qHTS Assay for Inhibitors of Aldehyde Dehydrogenase 1 (ALDH1A1) | Aldehyde dehydrogenase 1A1 (Homo sapiens), P00352 | Purified ALDH1A1, NADH fluorescence, propionaldehyde substrate | Potency, µM (titrated, usually from 75.3 µM), for inactives: at the top dose activity, negative = inhibition, actives largely listed as inhibitors | 220,000 tested, 7.3% active | AID 1030, 2008;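 further: potency means the concentration at half of the fitted maximal effect; plate controls were no enzyme wells and a reference inhibitor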
PNC assembly inh = High Content Assay for Compounds that inhibit the Assembly of the Perinucleolar Compartment. 140,000 tested, 3.1% active. PC3M PTB-GFP, PNC prevalence imaging, 16 h; stronger effect = lower value. activity change (PNC), negative = inhibition, % at 10 µM;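 active means readout at or below -70, meaning at least 70% loss of cells showing the perinucleolar compartment, a nuclear body marking cancer cells; inconclusive means readout between -30 and a set limit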;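 further: plate controls were DMSO wells for no effect and camptothecin positive control wells for full effect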
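Read-out is percentage of cells bearing a perinucleolar compartment, from automated 20x imaging of fixed, Hoechst-stained PC3M PTB-GFP cells. Cells were seeded 4 h, then exposed 16 h to compound (23 nl of library stock) in duplicate plates.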
IMPase cell inh = qHTS Assay for Identifying the Cell-Membrane Permeable IMPase Inhibitors; 120,000 tested, under 10 active; CHO-M1 cells, IP1 accumulation, HTRF TR-FRET ratio; Inositol monophosphatase 1 (Rattus norvegicus), P97697; inhibition (IP1 accumulation), % at 46.1 µM; active means well fitted curve in the direction sought with a large enough effect in the signal ratio, not every such curve was filed as active; inconclusive means small, poorly fitted or top-dose-only effect, or a change in a side signal; inactive means no such curve, though single readings can be large or run the other way; the % refers to the signal ratio;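 further: cells stimulated with carbachol in lithium chloride buffer; plate controls were DMSO basal wells for no effect and reference inhibitor wells for full effect; higher means more IMPase inhibition seen as more IP1 and lower FRET ratio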
Target sequence (P97697 whole entry, looked up): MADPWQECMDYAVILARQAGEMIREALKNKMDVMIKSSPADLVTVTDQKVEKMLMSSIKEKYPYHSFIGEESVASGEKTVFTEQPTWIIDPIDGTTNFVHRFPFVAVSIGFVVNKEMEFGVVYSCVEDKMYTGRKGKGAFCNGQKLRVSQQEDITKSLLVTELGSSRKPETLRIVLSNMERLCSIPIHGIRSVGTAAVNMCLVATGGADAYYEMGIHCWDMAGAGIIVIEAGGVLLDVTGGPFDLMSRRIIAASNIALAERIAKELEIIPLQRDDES
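Cellular IMPase inhibition is scored as a rise in cytosolic IP1, detected by competitive TR-FRET between d2-labelled IP1 and a europium anti-IP1 antibody. M1-expressing CHO cells were stimulated with carbachol for 30 min at 37C, with lithium (50 mM LiCl) present in the buffer.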
HPGD block = qHTS Assay for Inhibitors of HPGD (15-Hydroxyprostaglandin Dehydrogenase); 15-hydroxyprostaglandin dehydrogenase [NAD(+)] (Homo sapiens), P15428; purified HPGD, NADH fluorescence kinetic, PGE2 substrate; Potency, µM, inactives show at the highest dose activity change, negative = inhibition, hits mostly inhibitors; 150,000 tested, 4.3% active; AID 894, 2007; further: potency means the concentration at half of the fitted maximal effect
Target sequence (P15428 whole entry, looked up): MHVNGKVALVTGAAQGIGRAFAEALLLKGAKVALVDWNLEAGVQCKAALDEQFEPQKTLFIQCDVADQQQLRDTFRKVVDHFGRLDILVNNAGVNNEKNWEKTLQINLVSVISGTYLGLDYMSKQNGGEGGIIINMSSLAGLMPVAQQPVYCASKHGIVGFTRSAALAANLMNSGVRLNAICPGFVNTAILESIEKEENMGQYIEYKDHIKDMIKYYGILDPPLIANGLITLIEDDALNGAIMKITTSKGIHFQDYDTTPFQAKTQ
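20 nM HPGD preincubated 15 min at room temperature with compound in 50 mM Tris-HCl pH 8, 0.01% Tween 20. Started with 1 mM NAD+ and 30 uM prostaglandin E2; NADH fluorescence (360/450 nm) read 5 times over 30-s intervals, last minus first.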
LMNA splice mod = qHTS Assay for Modulators of Lamin A Splicing; HeLa LMNA splicing GFP/RFP minigene ratio, 48 h; Potency, µM (top dose mostly 46.1 µM), for inactives: at the top dose ratio change, negative = inhibition, most hits filed as inhibitors; 200,000 tested, 0.01% active; active means well fitted inhibition curve with a large enough effect in the signal ratio, with a control signal flat, not every such curve was filed as active; inconclusive means small, poorly fitted or top-dose-only effect, or effect the other way, or a change in a side signal; the % refers to the signal ratio; further: potency means the concentration at half of the fitted maximal effect
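S3 HeLa stable clones carrying a lamin A-EGFP splicing minigene plus DsRed2 were seeded at 600 cells/well in Opti-MEM with 2% FBS, pin-dosed and incubated 48 h at 37°C. Acumen cytometry (488 nm) gave the GFP/RFP total-intensity ratio.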
KinaseGlo FLuc = Counterscreen for Luciferase (Kinase-Glo TM) Inhibition; Luciferin 4-monooxygenase (Photuris pensylvanica), Q27757; Kinase-Glo luciferase, ATP luminescence, 8 min; Potency, µM (titrated, usually from 38.3 µM), for the others: at the highest dose activity change, negative = inhibition, usual class: inhibitors; 200,000 tested, 0.28% active; active means well fitted inhibition curve with a large enough effect; inconclusive means small, poorly fitted or top-dose-only effect; further: potency means the concentration at half of the fitted maximal effect; nearly all actives have a fitted effect of over 60% in size
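Recombinant Kinase-Glo luciferase, 10 uM ATP (linear range), luciferin; imidazole pH 7.2 / KCl / MgCl2 / Tween / BSA buffer; 8 min RT; luminescence.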
Starred values were filed as active, the others as inactive; [ ] = dose if it differs, or a comment. An excerpt weighted towards active compounds, which were near 10% of everything screened. Unless noted, the call rests on the fitted dose curve; in most records, active means well fitted inhibition curve with a large enough effect (not every such curve was filed as active); inconclusive means small, poorly fitted or top-dose-only effect, or another doubt; inactive means no such curve, though single readings can be large or run the other way. Unless noted, on the % scale 0 is the no-effect control and ±100 the full control effect.

CC(=O)N1CCc2c(sc(NC(=O)c3ccc([N+](=O)[O-])o3)c2C#N)C1 was read as ALDH1A1 inh 3.16µM*, LMNA splice mod inconclusive and KinaseGlo FLuc -20.0%.
COc1ccc(NC(=S)Nc2ncccc2C)cc1OC was read as ALDH1A1 inh 25.1µM*, LMNA splice mod inconclusive and KinaseGlo FLuc -6.8%.
For COc1cccc(C(=O)Nc2ccc3nc(SCC(=O)N4CCc5ccccc54)sc3c2)c1 the results were LMNA splice mod 9.9%[46 µM].
Screening O=C(NCC(c1cccnc1)N1CCc2ccccc2C1)C(=O)Nc1ccccc1 (centres undefined) returned LMNA splice mod -0.4%[46 µM].
Screening Fc1ccc(SCCc2ccncc2)cc1 returned ALDH1A1 inh -4.0%, PNC assembly inh 71.4, IMPase cell inh -4.2, HPGD block -18.3%, LMNA splice mod 15.0% and KinaseGlo FLuc -4.7%.
`Cc1nc(C)c(C(=O)Nc2ncc([N+](=O)[O-])s2)o1` gave ALDH1A1 inh 22.4µM*, LMNA splice mod inconclusive and KinaseGlo FLuc inconclusive.
For Cc1ccc2cc(CN(Cc3ccco3)C(=S)NCC3CCCO3)c(=O)[nH]c2c1 (centres undefined) the results were ALDH1A1 inh -8.2%, LMNA splice mod 21.3%[46 µM] and KinaseGlo FLuc -7.2%.
For O=C(COC(=O)COc1ccccc1)Nc1ccc(S(=O)(=O)N2CCOCC2)cc1 the results were ALDH1A1 inh 31.6µM* and KinaseGlo FLuc 0.8%.
Screening Cc1cccc(NC(=O)CSc2nnc(CNC(=O)c3ccc(S(=O)(=O)N(C)C)cc3)n2-c2ccccc2)c1 returned ALDH1A1 inh 7.08µM*, PNC assembly inh -3.3, HPGD block 4.9%, LMNA splice mod inconclusive and KinaseGlo FLuc -2.6%.
COc1cc(/C=N/Nc2nncn2/N=C/c2ccc(O)c(OC)c2)ccc1O was read as ALDH1A1 inh inconclusive, LMNA splice mod -23.7%[46 µM] and KinaseGlo FLuc 10µM*.
Screening CCc1cccc(OCCN2CCCC2)c1 returned ALDH1A1 inh 22.4µM*, PNC assembly inh inconclusive, HPGD block -5.8%, LMNA splice mod 1.8% and KinaseGlo FLuc -1.6%.
For CCOc1ccc(N2C(=O)N(Cc3c(F)cccc3Cl)c3ccccc3S2(=O)=O)cc1 the results were LMNA splice mod -8.9%[46 µM].
`CCCCN1C(=O)C(NC(C)=O)c2ccccc21` (centres undefined) gave ALDH1A1 inh 0.112µM*, PNC assembly inh 12.4, IMPase cell inh -5.5, HPGD block 2.6%, LMNA splice mod -5.0% and KinaseGlo FLuc 0.8%.
Screening CCCc1cc(-c2n[nH]c(=S)n2-c2cccc(C)c2)cs1 returned ALDH1A1 inh inconclusive, LMNA splice mod -12.2%[9.22 µM] and KinaseGlo FLuc 1.0%.
`O=C(O)C1Cc2ccccc2CN1C(=O)c1ccccc1` (centres undefined) gave ALDH1A1 inh 13.9%, PNC assembly inh -96.9*, IMPase cell inh -4.4[1.84 µM], HPGD block -4.8%, LMNA splice mod -5.6% and KinaseGlo FLuc 3.6%.
`CC(C)(C)NC(=S)NNC(=O)c1ccncc1` gave ALDH1A1 inh 9.0%, PNC assembly inh -113.8*, HPGD block 12.6µM*, LMNA splice mod 4.8% and KinaseGlo FLuc 3.2%.

Compound activity deposited in PubChem BioAssay by National Center for Advancing Translational Sciences (NCATS).
